A number with no mark means an inactive call. Calls of active or inactive are those of the source.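 The calls were made as follows: active = thallium flux through the channel raised or lowered by more than 3 SD from vehicle-only wells, actives on both sides; inactive = the rest.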
Legend:
Assay in all cases: BK channel mutant inhibitors and activators – cell-based, U2OS BacMam, thallium flux, beta subunits, selectivity assay, profiling panel (AID 1259406);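 also: initial slope of Thallos dye fluorescence rise after thallium is added; log ratio against the mean of 0.3% DMSO vehicle wells on the same plate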
F380Y = details: U2OS BacMam BK variants, at 30 µM
F380Y/beta1 = details: U2OS BacMam BK variants, at 30 µM
F380Y/beta2Delta = details: U2OS BacMam BK variants, at 30 µM
F380Y/beta4 = details: U2OS BacMam BK variants, at 30 µM
[1] = molecular target: Calcium-activated potassium channel subunit alpha-1 (Homo sapiens) + Leucine-rich repeat-containing protein 26 (Homo sapiens) (UniProt Q12791+Q2I0M4); details: U2OS BacMam BK variants, F380Y/Slo1WT/gamma1, at 30 µM
Calcium-activated potassium channel subunit alpha-1 (Homo sapiens) + Leucine-rich repeat-containing protein 26 (Homo sapiens), sequence (Q2I0M4 whole entry, looked up, one chain of several): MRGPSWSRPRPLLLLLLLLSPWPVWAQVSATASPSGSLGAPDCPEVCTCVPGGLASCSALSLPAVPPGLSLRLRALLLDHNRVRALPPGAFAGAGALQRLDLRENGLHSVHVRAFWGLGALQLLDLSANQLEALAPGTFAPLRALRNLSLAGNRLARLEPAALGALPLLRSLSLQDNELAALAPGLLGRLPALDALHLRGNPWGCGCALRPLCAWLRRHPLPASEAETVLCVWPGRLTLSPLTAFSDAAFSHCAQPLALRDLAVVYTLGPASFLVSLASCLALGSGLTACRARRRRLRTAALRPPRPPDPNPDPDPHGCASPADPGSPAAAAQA

R275C = details: U2OS BacMam BK variants, at 30 µM
R275C/beta1 = details: U2OS BacMam BK variants, at 30 µM
R275C/beta2Delta = details: U2OS BacMam BK variants, at 30 µM
R275C/beta4 = details: U2OS BacMam BK variants, at 30 µM
R275C/Slo1WT/beta2 = details: U2OS BacMam BK variants, at 30 µM

Row | SMILES | log fold change Tl+ flux (F380Y) | log fold change Tl+ flux (F380Y/beta1) | log fold change Tl+ flux (F380Y/beta2Delta) | log fold change Tl+ flux (F380Y/beta4) | log fold change Tl+ flux [1] | log fold change Tl+ flux (R275C) | log fold change Tl+ flux (R275C/beta1) | log fold change Tl+ flux (R275C/beta2Delta) | log fold change Tl+ flux (R275C/beta4) | log fold change Tl+ flux (R275C/Slo1WT/beta2)
1 | COc1cccc(C=NNC(=O)C2CCCN(C(=S)NNC3CC4C=CC3C4)CC2)c1O (stereo not given) | 0.0111 | -0.0549 | -0.0296 | 0.0197 | 0.0309 | -0.00837 | 0.0189 | -0.0281 | -0.00446 | 0.00307
2 | CCOC(=O)c1ccc(-n2sccc2=O)cc1 | -0.0987 | 0.078 | -0.0422 | -0.0664 | 0.0683 | 0.0277 | 0.179 (active) | 0.113 (active) | 0.141 (active) | 0.0482
3 | Cn1cnc([N+](=O)[O-])c1Sc1cccs1 | 0.0486 | 0.0187 | 0.0459 | 0.0453 | 0.029 | 0.00916 | 0.0118 | 0.0288 | 0.0285 | 0.0293
4 | CSc1cc(C(C)(C)C)[nH]n1 | -0.125 (active) | -0.0178 | -0.218 (active) | -0.423 (active) | 0.0568 | 0.0547 | 0.173 (active) | -0.014 | 0.047 | 0.0223
5 | O=C(O)CCSc1ccc2ccccc2c1 | -0.00784 | 0.0347 | -0.0447 | 0.0271 | -0.000304 | 0.0461 | 0.0425 | -0.00975 | -0.0121 | 0.000781
6 | Cc1cc(C)c2cc(C(=O)Nc3ccccc3SCc3cccc(Cl)c3F)[nH]c2c1 | 0.0408 | 0.0143 | 0.00341 | -0.00891 | -0.00142 | 0.000963 | 0.041 | 0.02 | 0.00151 | 0.025
7 | NC(=NC(=O)c1cccs1)c1cccs1 | 0.00622 | 0.0573 | 0.0445 | 0.0177 | 0.0217 | 0.0451 | 0.0586 | 0.0615 | 0.0555 | 0.0314
8 | CC(C)C1COC(c2cccc(C3=NC(C(C)C)CO3)n2)=N1 (stereo not given) | -0.0154 | 0.0433 | 0.00332 | 0.0308 | 0.0138 | -0.00894 | 0.00883 | -0.00732 | -0.00827 | 0.043
9 | Cc1cc(C)n2nc(Sc3ncccc3[N+](=O)[O-])nc2n1 | 0.0293 | -0.0122 | -0.0308 | 0.00857 | 0.0468 | 0.0175 | -0.025 | -0.00322 | 0.00925 | 0.0318
10 | O=c1n(-c2ccccc2)c(=O)n2n1C1CCC2C1 | -0.0367 | -0.0272 | -0.00637 | 0.0475 | -0.00381 | 0.0483 | 0.0201 | 0.00605 | -0.0283 | 0.0498
11 | O=S1(=O)CC(N2CCOCC2)c2ccccc21 (stereo not given) | -0.0264 | -0.00462 | 0.0333 | 0.00745 | 0.00701 | -0.00299 | 0.0226 | 0.00722 | 0.00198 | -0.0351
12 | Clc1ccc(-c2cnc(-c3ccc(Cl)cc3)o2)cc1 | 0.0159 | -0.0226 | 0.0345 | -0.00734 | -0.0607 | 0.0428 | 0.00118 | 0.0163 | 0.00237 | -0.017
13 | CCOC(=O)NN=C(C)C(C)=NNC(=O)OCC | -0.0316 | -0.0656 | -0.0255 | -0.0305 | -0.00664 | -0.0333 | -0.0653 | -0.00622 | -0.0094 | 0.0167
14 | Cc1ccc(NC(=S)NCCO)cc1 | 0.021 | 0.0481 | 0.0272 | -0.0116 | -0.000511 | 0.0409 | -0.0306 | -0.0145 | 0.0201 | 0.0248
15 | COC(=O)c1cc(C)nc(Sc2n[nH]c(-c3cc(Cl)cc(Cl)c3)n2)n1 | -0.0391 | 0.0897 (active) | 0.0312 | 0.046 | 0.044 | 0.00719 | 0.0447 | 0.0581 | 0.0071 | 0.059
16 | CC(C)(C)OC(=O)N1CCC(c2nc(-c3ccc(Cl)s3)cs2)CC1 | 0.0108 | 0.0589 | -0.0352 | -0.0115 | -0.0565 | -0.00778 | 0.0364 | 0.0302 | 0.0463 | 0.0374
17 | COC(=O)C=C1NCC(O)CNC1=O (stereo not given) | -0.00633 | -0.0361 | 0.00999 | -0.025 | -0.0336 | 0.0119 | -0.0456 | 0.0117 | -2.9e-05 | 0.0313
18 | COC(=O)c1sccc1NN=C(C)c1ccc(NC(=O)C(Cl)Cl)cc1 | 0.0593 | -0.0356 | 0.0103 | -0.0317 | 0.0385 | -0.0133 | -0.0386 | -0.0375 | -0.0101 | 0.0362
19 | Oc1ccccc1C=NCCN=Cc1ccccc1O | -0.0379 | -0.0045 | 0.0233 | 0.122 (active) | 0.00734 | 0.0166 | -0.00586 | 0.0216 | 0.00607 | 0.0616
20 | O=C(O)c1cccc(CSc2cccs2)c1 | 0.0692 | 0.0279 | 0.0398 | 0.000664 | 0.0207 | 0.0115 | 0.0346 | 0.018 | 0.0269 | 0.0372
21 | O=C(O)c1nnn(-c2ccccc2Oc2ccc(Cl)cc2Cl)c1-c1ccccc1 | 0.0736 | 0.343 (active) | 0.17 (active) | 0.243 (active) | 0.127 (active) | -0.021 | 0.297 (active) | 0.113 (active) | 0.287 (active) | 0.0348
22 | CCOC(=O)c1cc(CC)sc1NC(=O)C(Cl)(Cl)Cl | -0.00144 | 0.0314 | -0.028 | 0.0374 | 0.0144 | -0.0151 | -0.066 | 0.0214 | -0.00727 | -0.00449
23 | CCOC(=O)c1c(N)n(-c2ccc(Cl)cc2)c2nc3ccccc3nc12 | -0.0102 | 0.0245 | -0.0247 | 0.0204 | 0.0261 | -0.0291 | -0.0146 | -0.0215 | 0.011 | 0.0184
24 | Cc1ccc(C(=O)Cn2cc([N+](=O)[O-])nc2C)cc1 | -0.00237 | -0.0164 | 0.0463 | -0.00425 | -0.043 | 0.00593 | 0.0164 | -0.0174 | 0.0383 | 0.0674
25 | O=C(Nc1ccc(OC(F)(F)F)cc1)OC1CN(C(c2ccccc2)c2ccccc2)C1 | -0.0399 | -0.0331 | -0.0434 | -0.154 (active) | -0.134 (active) | -0.0449 | 0.0012 | -0.0123 | 0.0956 (active) | -0.0244
26 | O=S(=O)(NCc1ccc2c(c1)CCO2)c1cccs1 | -0.0321 | -0.0222 | -0.0113 | -0.00792 | -0.0976 | -0.0104 | -0.072 | -0.0692 | -0.0665 | -0.0508

From PubChem BioAssay
